Measurements reported in PubChem BioAssay (NCI).
Compounds without any hit were thinned out: in the full panel of roughly 83,000, 20% have a hit.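 Cells were grown in 96-well plates and exposed to the test compound at a single concentration for 48 hours; results are reported as percent growth, with values below 10 considered active.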 Active and inactive are the calls of the source.

Columns and labels:
Assay in all cases: NCI-60 one-dose screen, 48 h (100 = growth as untreated, 0 = no growth, -100 = all killed)
NCI-H23 lung = conditions: 10 µM unless noted
NCI-H226 lung = conditions: 10 µM unless noted
DU-145 prostate = conditions: 10 µM unless noted
MDA-MB-231 breast = conditions: 10 µM unless noted
SF-268 CNS = conditions: 10 µM unless noted
M14 melanoma = conditions: 10 µM unless noted
HCT-15 colon = conditions: 10 µM
HT29 colon = conditions: 10 µM unless noted
PC-3 prostate = conditions: 10 µM unless noted
UACC-62 melanoma = conditions: 10 µM unless noted
LOX IMVI melanoma = conditions: 10 µM unless noted
SK-MEL-28 melanoma = conditions: 10 µM unless noted
OVCAR-8 ovarian = conditions: 10 µM unless noted
OVCAR-5 ovarian = conditions: 10 µM unless noted
SK-OV-3 ovarian = conditions: 10 µM unless noted
OVCAR-3 ovarian = conditions: 10 µM unless noted
NCI/ADR-RES ovarian = conditions: 10 µM unless noted
SW-620 colon = conditions: 10 µM unless noted
MCF7 breast = conditions: 10 µM unless noted
KM12 colon = conditions: 10 µM unless noted

Measured: growth

CCCCCCCCCCCCOc1ccc(C(=O)Oc2ccc(CSP3(=O)OCC4OC(n5cnc6c(N)ncnc65)C(F)C4OP(=O)(O)OCC4OC(n5ccc(=O)[nH]c5=O)C(F)C4O3)cc2)cc1 (stereo not drawn)
inactive: NCI-H23 lung 101% | NCI-H226 lung 85.5% | DU-145 prostate 103% | MDA-MB-231 breast 108% | SF-268 CNS 107% | M14 melanoma 86.2% | HCT-15 colon 101% | HT29 colon 78.8% | PC-3 prostate 100% | UACC-62 melanoma 118% | LOX IMVI melanoma 85.9% | SK-MEL-28 melanoma 121% | OVCAR-8 ovarian 109% | OVCAR-5 ovarian 115% | SK-OV-3 ovarian 110% | OVCAR-3 ovarian 98.2% | NCI/ADR-RES ovarian 102% | SW-620 colon 118% | MCF7 breast 93.4% | KM12 colon 106%

NC(=O)C(Br)CBr (stereo not drawn)
active: NCI-H226 lung -18.8% | DU-145 prostate -28.2% | SF-268 CNS -23.1% | M14 melanoma -88.3% | HCT-15 colon -7.98% | HT29 colon -21.8% | LOX IMVI melanoma 3.13% | SK-MEL-28 melanoma -28% | OVCAR-8 ovarian -24.1% | OVCAR-3 ovarian -85.1% | SW-620 colon -59.3% | MCF7 breast 2.57%
inactive: NCI-H23 lung 24.1% | MDA-MB-231 breast 14.3% | PC-3 prostate 13.9% | UACC-62 melanoma 19.9% | OVCAR-5 ovarian 10.9% | SK-OV-3 ovarian 80% | NCI/ADR-RES ovarian 15.3% | KM12 colon 71.4%

O=C(O)CC(Br)C(=O)CBr (stereo not drawn)
inactive: NCI-H23 lung 108% | NCI-H226 lung 91.9% | DU-145 prostate 111% | MDA-MB-231 breast 98.2% | SF-268 CNS 106% | M14 melanoma 103% | HCT-15 colon 93.5% | HT29 colon 109% | PC-3 prostate 98.7% | UACC-62 melanoma 102% | LOX IMVI melanoma 86.6% | SK-MEL-28 melanoma 102% | OVCAR-8 ovarian 99.4% | OVCAR-5 ovarian 106% | SK-OV-3 ovarian 106% | OVCAR-3 ovarian 114% | NCI/ADR-RES ovarian 111% | SW-620 colon 103% | MCF7 breast 86.3% | KM12 colon 111%

CCC[CH2][Sn]([CH2]CCC)([CH2]CCC)[O]C(=O)CC
active: NCI-H23 lung -87.1% | NCI-H226 lung -58.9% | DU-145 prostate -97.7% | MDA-MB-231 breast -79.4% | SF-268 CNS -97.3% | M14 melanoma -91.4% | HCT-15 colon -72.9% | HT29 colon -81.2% | PC-3 prostate -92.7% | UACC-62 melanoma -90% | LOX IMVI melanoma -83.3% | SK-MEL-28 melanoma -98.3% | OVCAR-8 ovarian -70.4% | OVCAR-5 ovarian -91.2% | SK-OV-3 ovarian -99.5% | OVCAR-3 ovarian -99.1% | NCI/ADR-RES ovarian -87% | SW-620 colon -84.8% | MCF7 breast -82.1% | KM12 colon -93.2%

C[C@]12CC[C@H](OC3OC(O)C(O)C(O)C3O)C=C1CCC1C2CC[C@]2(C)[C@@H](c3ccc(=O)oc3)CC[C@]12O (stereo partly drawn)
active: NCI-H23 lung -68.9% | NCI-H226 lung -70.6% | DU-145 prostate -100% | MDA-MB-231 breast -72.1% | SF-268 CNS -99.4% | M14 melanoma -81% | HCT-15 colon -81.8% | HT29 colon -84.5% | PC-3 prostate -12.2% | UACC-62 melanoma -84.3% | LOX IMVI melanoma -84.4% | SK-MEL-28 melanoma -82.9% | SK-OV-3 ovarian -93.7% | OVCAR-3 ovarian -99.2% | NCI/ADR-RES ovarian -71.2% | SW-620 colon -90.5% | MCF7 breast -64.3% | KM12 colon -93.8%
inactive: OVCAR-8 ovarian 110%

CCCCNCCc1ccccn1
inactive: NCI-H23 lung 99.9% | NCI-H226 lung 110% | DU-145 prostate 113% | MDA-MB-231 breast 114% | SF-268 CNS 107% | M14 melanoma 99.6% | HCT-15 colon 102% | HT29 colon 102% | PC-3 prostate 96% | UACC-62 melanoma 109% | LOX IMVI melanoma 97.1% | SK-MEL-28 melanoma 104% | OVCAR-8 ovarian 102% | OVCAR-5 ovarian 101% | SK-OV-3 ovarian 119% | OVCAR-3 ovarian 106% | NCI/ADR-RES ovarian 105% | SW-620 colon 103% | MCF7 breast 92.1% | KM12 colon 102%

CN=C(NN)NN
inactive: NCI-H23 lung 102% | NCI-H226 lung 109% | DU-145 prostate 111% | MDA-MB-231 breast 120% | SF-268 CNS 103% | M14 melanoma 105% | HCT-15 colon 104% | HT29 colon 106% | PC-3 prostate 93.3% | UACC-62 melanoma 116% | LOX IMVI melanoma 98.1% | SK-MEL-28 melanoma 118% | OVCAR-8 ovarian 99.3% | OVCAR-5 ovarian 111% | SK-OV-3 ovarian 110% | OVCAR-3 ovarian 102% | SW-620 colon 107% | MCF7 breast 99.3% | KM12 colon 108%

C[C@]12CC[C@H]3[C@@H](C[C@@H]4N=C(c5ccc(O)cc5)S[C@@]45C[C@H](O)CC[C@]35C)[C@@H]1CC[C@@H]2O
inactive: NCI-H23 lung 74.7% | NCI-H226 lung 110% | DU-145 prostate 63.8% | MDA-MB-231 breast 56.2% | SF-268 CNS 48.6% | M14 melanoma 60.5% | HCT-15 colon 29.5% | HT29 colon 19.9% | PC-3 prostate 49.5% | UACC-62 melanoma 28.7% | LOX IMVI melanoma 25.4% | SK-MEL-28 melanoma 53.3% | OVCAR-8 ovarian 74.2% | OVCAR-5 ovarian 106% | SK-OV-3 ovarian 38.6% | OVCAR-3 ovarian 38.6% | NCI/ADR-RES ovarian 76.8% | SW-620 colon 71.7% | MCF7 breast 42.6% | KM12 colon 60.8%

CCC(C)(C)O
inactive: NCI-H23 lung 111% | NCI-H226 lung 102% | DU-145 prostate 115% | MDA-MB-231 breast 97.4% | SF-268 CNS 99.1% | M14 melanoma 107% | HCT-15 colon 99.9% | HT29 colon 109% | PC-3 prostate 100% | UACC-62 melanoma 98.5% | LOX IMVI melanoma 108% | SK-MEL-28 melanoma 108% | OVCAR-8 ovarian 108% | OVCAR-5 ovarian 90.1% | SK-OV-3 ovarian 118% | OVCAR-3 ovarian 111% | NCI/ADR-RES ovarian 110% | SW-620 colon 99.9% | MCF7 breast 97.6% | KM12 colon 105%
